AMA1-RON2 inh – inhibitors of Plasmodium falciparum AMA1-RON2 interaction; Potency, µM (top dose mostly 58.2 µM), without a hit: top-dose activity change, negative = inhibition, usual class: inhibitors; 360,000 tested, 0.2% active; AlphaScreen AMA1-biotinylated RON2 peptide binding;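 also: potency is read from the fitted curve at half-maximal effect; 0% = vehicle wells and -100% = peptide control; nearly all actives have a fitted effect of over 45% in size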
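AMA1 (3D7) with his tag at 25 nM final met compounds first, then biotinylated RON2 peptide at 25 nM; detection used donor plus acceptor beads, 10 µg/mL apiece, read by AlphaScreen after 30 min at room temperature.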
LmPK inhibitor – blocks Leishmania mexicana pyruvate kinase activity; Potency, µM (series often up to 57.5 µM), for the others: at the top dose activity change, negative = inhibition, most hits filed as inhibitors; purified LmPK, Kinase-Glo ATP luminescence, 1 h; 290,000 tested, 0.37% active; also: potency is read from the fitted curve at half-maximal effect; % is scaled to controls: 0 for no effect and ±100 for the full control effect
Target sequence (Q27686 whole entry, looked up): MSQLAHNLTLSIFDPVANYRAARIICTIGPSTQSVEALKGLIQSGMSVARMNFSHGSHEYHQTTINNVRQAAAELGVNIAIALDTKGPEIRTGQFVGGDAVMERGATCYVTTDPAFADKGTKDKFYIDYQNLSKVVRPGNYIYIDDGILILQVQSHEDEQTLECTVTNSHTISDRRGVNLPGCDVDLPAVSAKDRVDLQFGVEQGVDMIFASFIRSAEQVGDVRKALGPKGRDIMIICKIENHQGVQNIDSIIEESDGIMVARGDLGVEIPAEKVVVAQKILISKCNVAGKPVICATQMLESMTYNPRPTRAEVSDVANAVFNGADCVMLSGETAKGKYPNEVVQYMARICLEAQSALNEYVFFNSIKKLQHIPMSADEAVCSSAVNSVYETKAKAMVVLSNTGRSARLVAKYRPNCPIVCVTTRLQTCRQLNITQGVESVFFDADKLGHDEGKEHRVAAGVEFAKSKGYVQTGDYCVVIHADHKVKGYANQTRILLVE
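Purified LmPK (0.1 nM) with 0.5 mM PEP and 0.1 mM ADP in imidazole buffer pH 7.2 with MgCl2/KCl, 1 h at room temperature. ATP formed was read by luciferase luminescence and normalized to no-enzyme and uninhibited controls.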
Tb PYK inh – inhibitors of Trypanosoma brucei pyruvate kinase. Q57TT1. TbPYK enzyme, Kinase-Glo Plus ATP luminescence, 45 min. Potency, µM (series often up to 76.8 µM), for inactives: at the highest dose activity, negative = inhibition, actives largely listed as inhibitors. 410,000 tested, 0.12% active; also: potency is read from the fitted curve at half-maximal effect; % is scaled to controls: 0 for no effect and ±100 for the full control effect; nearly all actives have a fitted effect of over 50% in size
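Glycolytic pyruvate kinase of T. brucei was incubated with substrate, test compound and 130 uM ADP for 45 minutes at room temperature. Luminescent Kinase-Glo Plus signal was measured after 10 minutes.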
RE007 growth inh – less growth of the S. pombe RE007 Vpr strain. S. pombe RE007 Vpr strain, BacTiter-Glo ATP luminescence, 24 h. Potency, µM (series often up to 92.2 µM), for inactives: top-dose activity change, negative = less growth, actives largely listed as inhibitors. 360,000 tested, 0.21% active; active = well fitted falling curve with a large enough effect; inconclusive = small, poorly fitted or top-dose-only effect; inactive = no such curve, though single readings can be large or run the other way; also: potency is read from the fitted curve at half-maximal effect; % is scaled to controls: 0 for no effect and ±100 for the full control effect; nearly all actives have a fitted effect of over 50% in size
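Fission yeast strain RE007, carrying one chromosomally integrated HIV-1 vpr copy, was seeded at OD 0.01 in PMG+AL medium with 23 nL pinned compound. After 24 h at 30 °C and 99% humidity, viability was read by BacTiter-Glo luminescence.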
SARS PLpro yeast-1 – SARS-CoV PLP inhibition in yeast. Potency, µM (series often up to 32.9 µM), inactives show at the highest dose activity, positive = growth rescue, hits mostly activators. 330,000 tested, 0.19% active. S. cerevisiae expressing SARS-CoV PLpro, growth rescue; calls by dose curve; also: potency is read from the fitted curve at half-maximal effect; 0% is about no effect; nearly all actives have a fitted effect of over 55% in size
SARS PLpro yeast-2 – Inhibits SARS-CoV PLP in yeast, hit validation | 1,000 tested, 19% active | yeast expressing SARS-CoV PLpro, growth phenotype rescue | shares compounds with SARS PLpro yeast-1 | AID 652038 | calls only; call rule not given here
Starred values were filed as active, the others as inactive; i = inactive; ? = inconclusive; · = no result shown; + = active, no number; ! = a repeat was not active. A selection: hits, their analogues and other compounds. The true share with any hit is near 0.81%. Unless noted, calls follow the shape of the dose curve; as a rule, active = well fitted curve in the direction sought with a large enough effect; inconclusive = small, poorly fitted or top-dose-only effect, or another doubt; inactive = no such curve, though single readings can be large; an effect the other way counts as inactive or inconclusive.

SMILES | AMA1-RON2 inh | LmPK inhibitor | Tb PYK inh | RE007 growth inh | SARS PLpro yeast-1 | SARS PLpro yeast-2
Cc1ccc(-n2nc3c(N4CCC(C(=O)NCc5ccc(C)o5)CC4)nnc(C)c3c2C)cc1 | 6% | 2% | -2% | -13% | ? | i
CC(C)(C)c1ccc(-c2n[nH]c(=S)n2Cc2ccccc2)cc1 | 121% | -7% | ? | 18% | -2% | ·
CC(=O)C(Sc1nn(C)c(=S)s1)C(=O)Nc1ccccc1 (configuration not stated) | -1% | 14% | 32µM* | ? | ? | i
COc1ccc(-c2cc(=O)oc3cc(OCC(=O)NCc4ccccn4)ccc23)cc1 | 3% | 6% | -4% | 10% | -2% | ·
O=C(Nc1ccc2ccccc2c1)OC1CCS(=O)(=O)C1 (configuration not stated) | 0% | · | · | · | · | ·
CCC(=O)Nc1cc(C)c(NC(=O)c2ccco2)cn1 | -8% | -1% | -3% | -10% | 4% | ·
CC(=O)Nc1cccc(N=NN2CCOCC2)c1 | 14% | -1% | 2% | 6% | 1% | ·
NC(=S)Nc1cccc2cccnc12 | -3% | 4% | 2% | 0% | ? | i
O=C(N/N=C/c1c(O)n(CCC2=CCCCC2)c(=O)[nH]c1=O)c1ccccc1 | 27% | 2% | -10% | 7% | 10µM* | i
Cc1cc(C)c2sc(NNC(=O)c3ccc(S(=O)(=O)N4CCc5ccccc5C4)cc3)nc2c1 | 38% | -5% | 0% | 22% | 7.9µM* | +
O=c1c2ccccc2nc(COc2ccccc2)n1/N=C/c1cc([N+](=O)[O-])ccc1O | -8% | -7% | 4% | ? | 5.6µM* | ?
Cc1cc(C(=O)N/N=C/c2cc(N=Nc3ccccc3)ccc2O)n[nH]1 | -19% | -1% | 13% | -3% | 7.9µM* | i
CNC(=O)Oc1ccc(-c2cn3cc(C)ccc3n2)cc1 | 9% | -22% | -1% | ? | -27% | ·
Cc1ccc(-c2csc(N3C(=N)SCC3=O)n2)cc1 | 2% | 4% | -2% | -10% | 3% | ·
CC(=O)Nc1ccc(S(=O)(=O)N(C)CC(=O)OCC(=O)NC(C)C23CC4CC(CC(C4)C2)C3)cc1 (configuration not stated) | 3% | 0% | 3% | 2% | ? | i
CN(C)C1CCN(Cc2cc(COCc3ccccc3)c3cccnc3c2O)C1 (configuration not stated) | · | · | 1% | · | 10µM*! | ?
O=C(OC[C@@H]1O[C@@](O)(COC(=O)c2cccnc2)[C@H](OC(=O)c2cccnc2)[C@H]1OC(=O)c1cccnc1)c1cccnc1 | · | · | -11% | · | · | ·
CC(=O)NC(=S)Nc1ccc(NC(=O)c2cccs2)cc1 | -12% | -5% | -7% | 10% | -16% | ·
O=C1C(=Cc2ccccn2)CCc2ccccc21 | 14% | · | ? | ? | · | ·
Cc1ccc(S(=O)(=O)N2C[C@H]3N(C(=O)OC(C)C)N(C(=O)OC(C)C)C[C@H](OC(=O)Nc4c(C)noc4C)[C@@]3(O)C2)cc1 | 6% | · | 4% | -2% | · | ·
O=C(N/N=C/c1sc2ccccc2c1O)c1ccccc1 | 44% | -4% | -2% | 45µM* | 4µM* | i
O=C(c1ccccc1)N1CCN(C(=O)N2CCOCC2)CC1 | -4% | 0% | 4% | 12% | ? | i
COC(=O)Cn1c(CN2CCOCC2)nc2c1c(=O)n(C)c(=O)n2C | -1% | -3% | 2% | 4% | ? | i
CC(Sc1nnc(NCc2ccccc2)s1)C(=O)Nc1ccc2c(c1)C(=O)c1ccccc1C2=O (configuration not stated) | -17% | -5% | -25% | 13% | ? | +
Oc1ccc(CN2CCCCC2)c2cccnc12 | -95% | 2% | 1% | -20% | -77% | ·
COc1ccc(N(CN2C(=O)c3ccccc3C2=O)C(=O)C(C)C)cc1 | -4% | -2% | -7% | -3% | 4% | ·
CC1(c2ccc3c(c2)OCO3)NC(=O)N(CC(=O)Nc2ccccc2[N+](=O)[O-])C1=O (configuration not stated) | 5% | · | -1% | 15% | 1% | ·
CN(C)c1cc[n+](CC(=O)Nc2cc(C(F)(F)F)ccc2Cl)cc1 | 24% | 0% | 0% | 6% | ? | i
